Sampled rows, rich in hits. Any-hit rate of the full collection: about 7.3%.
Vaccinia mCherry = vaccinia inhibition (mCherry reporter); Vaccinia virus mCherry reporter infection, fluorescence; Potency, µM (highest dose often 36.5 µM), for inactives: at the top dose activity change, negative = inhibition, usual class: inhibitors; 310,000 tested, 0.63% active; calls by dose curve; tested in A549 cells; further: potency means the concentration at half of the fitted maximal effect; nearly all actives have a fitted effect of over 35% in size
HCMV antiviral = human cytomegalovirus inhibition; 410,000 tested, 4.5% active; activity change, negative = inhibition, % at 57.5 µM; HFF cells, HCMV-luciferase reporter, 72 h; active compounds read low; in the data active means activity change below about -60%; inconclusive means no clear call, values can overlap the other calls; inactive means above about -39%
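After 16 h attachment at 37C, HFF cells received test compound and HCMV-luciferase (1 PFU/cell); reporter luminescence read 72 h later, data normalized against buffer-only and known inhibitor Salinomycin.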
HCV inhibitor = HCV inhibition; Potency, µM (top dose mostly 41.8 µM), for inactives: at the highest dose activity change, negative = inhibition, hits mostly inhibitors; 340,000 tested, 3.4% active; Huh7.5.1 HCVcc-Cre infection, luciferase reporter, 44 h; active means well fitted inhibition curve with a large enough effect; inconclusive means small, poorly fitted or top-dose-only effect, or another doubt; inactive means no such curve, though single readings can be large or run the other way; further: potency means the concentration at half of the fitted maximal effect
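1,000 cells/well; 4 h culture; + compound; + HCVcc-Cre (~0.5 moi); 44 h; luciferase substrate, RT 15 min; read 15 sec.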
VACV Venus inh = vaccinia inhibition (Venus reporter) | Vaccinia virus Venus reporter expression, fluorescence | Potency, µM (titrated, usually from 36.5 µM), inactives show at the highest dose activity change, negative = inhibition, actives largely listed as inhibitors | 330,000 tested, 0.46% active | AID 720580; calls by dose curve; tested in A549 cells; further: potency means the concentration at half of the fitted maximal effect; nearly all actives have a fitted effect of over 30% in size
FMDV inh = blocks foot and mouth disease virus; 410,000 tested, 1.2% active; AID 1159524; FMDV antiviral cell-based qHTS; Potency, µM (series often up to 57.9 µM), for the others: at the top dose activity change, negative = inhibition, most hits filed as inhibitors; calls by dose curve; tested in HEK293T cells; further: read-out not given here; potency means the concentration at half of the fitted maximal effect; nearly all actives have a fitted effect of over 45% in size
The depositor's hits bear a star; i = inactive; u = inconclusive; x = no result shown; [ ] = remark or other dose. On the % scale 0 is the no-effect control and ±100 the full control effect.

SMILES	Vaccinia mCherry	HCMV antiviral	HCV inhibitor	VACV Venus inh	FMDV inh
CN(C)CC/C=C1\c2ccc(F)cc2Sc2cc(F)c(Cl)cc21	x	-108.0*	12.6µM*	x	u
CCCCn1c(O)c(/C=N/N2CCCCC2c2cccnc2)c(=O)[nH]c1=S (stereo unspecified)	i	-6.9	-4.1%	-11.3%	-16.1%
CCc1cc(=O)oc2cc3occ(-c4ccc(OC)c(F)c4)c3cc12	u	-67.9*	u	-21.3%	u
CC(=O)Nc1ccc(Nc2cc(C)nc3c(-c4ccccc4)cnn23)cc1	u	-91.7*	u	u	u
COc1ccc(NC(=O)N(C2CCCCC2)C(C)c2ccco2)c(OC)c1 (stereo unspecified)	-6.1%	3.3	u	-4.2%	x
Cc1cc(C(=O)NC(Cc2c[nH]c3ccccc23)C(=O)O)c(C)o1 (stereo unspecified)	-7.4%	36.4	-5.2%	3.4%	1.8%
COc1ccc(Cc2nnc(N/N=C/c3ccc(Br)cc3)[nH]c2=O)cc1OC	-10.4%[7.34 µM]	-20.2	-6.1%	-6.1%[7.34 µM]	0.6%
CCOC(=O)c1cnc2ccc(OCC)cc2c1N(C)Cc1ccccc1	-13.3%	-16.3	11.2µM*	-17.0%	u
O=S1(=O)CCC(NC(=S)NC2CCS(=O)(=O)C2)C1 (stereo unspecified)	i	-4.1	1.7%	-8.1%	7.0%
CC(C)Cc1cc(C(=O)NCC2Cc3cc(F)cc(-c4ccccn4)c3O2)no1 (stereo unspecified)	-4.5%	x	x	-0.4%	6.1%
COCC(=O)Nc1cc(C(=O)N2CC3CC4CC(C3)CC2C4)c2c(c1)nc(-c1ccncc1)n2C	-4.5%	x	x	-1.7%	-3.5%
CC(C)(C)c1ccc(C(=O)N2CCCN(C(=O)c3ccc(C(C)(C)C)cc3)CC2)cc1	-10.4%	-5.5	-9.6%	-5.7%	u
N#Cc1ccc(S(=O)(=O)N2CCN(c3nc(-c4ccccc4)nc4ccccc34)CC2)cc1	i	x	x	-14.2%	x
COc1ccc2c(C)cc(=O)oc2c1	-0.7%	-101.9*	-29.6%	-11.1%	-22.2%
Cc1cc2nc(C3CCCN(C(=S)Nc4ccccc4C)C3)[nH]c2cc1C (stereo unspecified)	-7.0%	-17.3	10µM*	-25.9%	x
O=c1c2c(nc3c(-c4ccc(Cl)cc4)c[nH]n13)CCCC2	u	-77.7*	u	4.47µM*	22.4µM*
Cc1ccc(NC(=O)CCNC(=O)c2ccc(Br)cc2)cc1S(=O)(=O)N1CCOCC1	u	30.1	u	-25.7%	-20.0%
COc1ccc2ccccc2c1CN1CCC2(CCC(CNC(=O)c3ccccc3)O2)CC1 (stereo unspecified)	i	x	x	-8.6%	-18.0%
COc1cc(OC)c2c(-c3cccc(-c4ccc(C(C)=O)cc4)c3)cc(=O)oc2c1	-33.3%	x	u	-7.5%	-2.4%
COCCSc1ncnc2c1oc1nc3c(cc12)COC(C)(C)C3	x	22.3	-24.8%	x	27.7%
CCCNC(=O)Cn1nc(-c2ccccc2OC)ccc1=O	i	2.0	x	-2.4%	-24.3%
Cc1ccc(-c2cn(-c3ccc(OC(F)F)cc3)c3[n+]2CCCCC3)cc1	-3.7%	-88.6*	-6.2%	-16.3%	-5.5%
O=C1NC(=Nc2cccc(Cl)c2)SC1Cc1cccc(Cl)c1Cl (stereo unspecified)	-3.8%	-77.7*	-25.0%	-16.0%	x
COc1ccc(NC(=O)N(C)C[C@H]2OCc3cnnn3CCCC(=O)N([C@H](C)CO)C[C@@H]2C)c(OC)c1	x	14.0	x	x	x
CCOC(=O)c1ccc(NC(=O)OC[C@@H]2CSCCS(=O)(=O)N2)cc1	x	-13.7	x	x	x
SMILES	Vaccinia mCherry	HCMV antiviral	HCV inhibitor	VACV Venus inh	FMDV inh
CCC(C(=O)NCCc1ccc(Cl)cc1)n1ccc2cc(S(=O)(=O)N3CCCCC3)ccc21 (stereo unspecified)	-16.7%	-26.5	x	-20.5%	25.9%
CC(C)C(=O)NCCc1nc2ccccc2n1CCCOc1ccc(Cl)cc1	u	-12.6	-18.0%	u	u
Cc1cc(OCC(=O)Nc2c(C(=O)c3ccccc3)oc3ccccc23)cc(C)c1Cl	-0.2%	3.9	x	2.8%	-14.8%
CC(NC(=O)CN1C(=O)NC(Cc2ccccc2)(Cc2ccccc2)C1=O)C12CC3CC(CC(C3)C1)C2 (stereo unspecified)	10µM*	22.7	-15.1%	u	-4.3%
O=C(NCc1ccccc1F)c1ccc2c(c1)OCO2	x	23.1	15.6%	x	34.6%
CC(=O)Nc1ccc(CNc2nc3cc(-c4ccsc4)sc3c(=O)n2C)cc1	6.2%	-65.7*	x	-16.9%	0.0%
CC(NC(=O)Cn1ncc(Cl)c(Cl)c1=O)C12CC3CC(CC(C3)C1)C2 (stereo unspecified)	u	x	10µM*	u	u
Cc1ccc(NC(=O)c2ccc([N+](=O)[O-])s2)cc1S(=O)(=O)N1CCOCC1	u	-94.0*	u	u	u
COc1ccc(N/C=C/C(=O)c2ccc(OC)c(OC)c2)cc1	i[7.34 µM]	u	-9.9%	-4.4%[7.34 µM]	49.0%
C/C(=N/NC(=O)c1ccc(Cl)s1)c1ccc(NC(=O)COc2ccc(Cl)cc2)cc1	i	-77.0*	13.4%	-13.2%	-16.2%
COc1ccc(-c2cc(C(F)F)n3ncc(C(=O)Nc4ccc(C(=O)N5CCOCC5)cc4)c3n2)cc1	x	-67.5*	-12.9%	x	-18.1%
CCNc1ncc2nc(-c3ccccc3)c(=O)n(C3CC3)c2n1	x	x	x	x	6.0%
O=c1[nH]c2ccccc2n1C1CCN(C(c2ccccc2OC(F)(F)F)c2nnnn2Cc2ccccc2)CC1 (stereo unspecified)	-8.5%	-69.4*	x	-26.5%	u
COc1ccc(C(C)=O)cc1CSc1nnc(-c2ccc(Cl)cc2)n1-c1ccccc1	-23.8%	u	7.94µM*	-14.9%	-22.7%
COc1c(C(O)CC(C)C)ccc2c1C(=O)OCc1cc(C)cc(O)c1O2 (stereo unspecified)	-12.6%	-18.3	2.24µM*	-11.9%	u
O=C(Nc1ccc(C#Cc2ccccc2)cc1)C1CC1	x	-64.1*	u	x	47.1%
O=C(O)c1ccc(N2C(=O)/C(=C/c3ccc(-c4ccc([N+](=O)[O-])cc4)o3)C=C2c2ccccc2)cc1	-6.7%	x	-29.6%	176.6%	15.8µM*
C/C(=C\[C@@H](NP(=O)(c1ccccc1)c1ccccc1)c1ccccc1)CO[Si](c1ccccc1)(c1ccccc1)C(C)(C)C	-18.5%	-10.2	-3.2%	u	-22.6%
O=C(Nc1ccc2c(c1)CCCN2C(=O)c1ccccc1)c1ccccc1Br	x	-70.2*	u	x	u
COc1ccccc1-c1nc(-c2ccccn2)no1	-10.3%	u	u	-8.0%	-72.0%
Cc1ccc(C)c(NC(=O)CSc2nnc(CCCCCNC(=O)OC(C)(C)C)o2)c1	x	71.1	8.1%	x	15.8µM*
CN(C)c1ccc(CNC(=O)CCCn2ccc3cc(S(=O)(=O)N4CCCC4)ccc32)cc1	-18.9%	-18.6	x	-16.5%	-21.3%

Screens (PubChem)
